# PubChem BioAssay (Tox21)
# Values joined by “and” are separate entries in the source; they are usually repeats but may differ in a detail not shown here. Equal entries are not always repeated. Records with an inconclusive call do not appear. A call without a number means that no potency is given here. A structure can be active in one record and inactive in another. Active and inactive are the calls of the source. Unless noted, the call rests on the fitted dose curve; in most records, active means well fitted curve in the direction sought with a large enough effect in the repeat runs; inconclusive means weak or mixed curves; inactive means no such curve, though single readings can be large; an effect the other way counts as inactive or inconclusive.
# Columns and labels:
# [1] = qHTS assay to identify small molecule antagonists of the vitamin D receptor (VDR) signaling pathway - cell viability counter screen (AID 743225); further: nearly all actives have a fitted effect of over 50% in size; further: potency means the concentration at half of the fitted maximal effect
# Procedure, shortened: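 Cytotoxicity toward the VDR-bla HEK 293T line was scored by ATP-based CellTiter-Glo luminescence, read in the wells already used for the beta-lactamase readout after 16 h compound treatment under 3 nM 1-alpha,25-dihydroxyvitamin D3 stimulation.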
# [2] = qHTS assay to identify small molecule agonists of the endoplasmic reticulum stress response signaling pathway (AID 1159516; active means well fitted activation curve with a large enough effect in the signal ratio in the repeat runs, not every such curve was filed as active; the % refers to the signal ratio; further: potency means the concentration at half of the fitted maximal effect)
# Procedure, shortened: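 Reporter HeLa cells (ESRE-beta-lactamase) underwent 5 hr compound incubation at 37 C and 5% CO2 in quantitative HTS format. Detection followed 2 hr of FRET substrate loading at room temperature.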
# [3] = qHTS assay to identify small molecule antagonists of the retinoid-related orphan receptor gamma (ROR-gamma) signaling pathway - cell viability counter screen (AID 1159520); further: nearly all actives have a fitted effect of over 50% in size; further: potency means the concentration at half of the fitted maximal effect
# Procedure, shortened: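 Tet-on ROR gamma CHO cells (1,000/well) were plated 4 hr, given compounds in DMSO for 2 hr at 37 C, then induced with 1 uM final doxycycline for 16 hr. Viability was read as ATP by CellTiter-Glo luminescence after 30 min.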
# [4] = qHTS assay to identify small molecule agonists of the AP-1 signaling pathway - cell viability counter screen (AID 1159525; calls by dose curve; further: nearly all actives have a fitted effect of over 55% in size; further: potency means the concentration at half of the fitted maximal effect)
# Procedure, shortened: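 ME-180 AP-1-bla, 2500 cells/well, Opti-MEM + 0.5% dialyzed FBS; overnight 37 °C; cpd 15-pt titration, 5 h 37 °C; CellTiter-Glo 30 min RT; luminescence read; normalised to TOAB and DMSO controls.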
# [5] = qHTS assay to identify small molecule agonists of the AP-1 signaling pathway (AID 1159526; calls by dose curve)
# [6] = molecular target: Retinoic acid receptor RXR-alpha (Homo sapiens) (UniProt P19793); test: qHTS assay to identify small molecule agonists of the RXR signaling pathway (AID 1159527; calls by dose curve; further: nearly all actives have a fitted effect of over 35% in size)
# Retinoic acid receptor RXR-alpha (Homo sapiens), sequence (P19793 whole entry, looked up): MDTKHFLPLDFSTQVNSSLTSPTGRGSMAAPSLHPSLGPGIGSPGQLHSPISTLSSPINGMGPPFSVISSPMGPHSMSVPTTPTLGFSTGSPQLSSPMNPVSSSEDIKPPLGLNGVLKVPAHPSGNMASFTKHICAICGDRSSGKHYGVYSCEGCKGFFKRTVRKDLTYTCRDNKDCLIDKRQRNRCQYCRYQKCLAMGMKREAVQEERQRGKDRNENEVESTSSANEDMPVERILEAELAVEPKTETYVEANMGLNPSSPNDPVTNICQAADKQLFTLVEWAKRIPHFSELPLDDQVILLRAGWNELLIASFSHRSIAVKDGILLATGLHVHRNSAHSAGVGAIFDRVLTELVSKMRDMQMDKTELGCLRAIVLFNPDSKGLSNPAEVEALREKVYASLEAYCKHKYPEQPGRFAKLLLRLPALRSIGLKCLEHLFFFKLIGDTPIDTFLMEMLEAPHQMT
# Procedure, shortened: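 Reporter activation is measured as beta-lactamase activity via FRET substrate cleavage (emission 460/530 nm) in HEK 293T cells expressing an RXR-alpha-driven bla construct, following 16 hr compound exposure at 37 C.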
# [7] = qHTS assay to identify small molecule agonists of the RXR signaling pathway - cell viability counter screen (AID 1159529); further: nearly all actives have a fitted effect of over 50% in size; further: potency means the concentration at half of the fitted maximal effect
# Procedure, shortened: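 Tox21 10K compounds were tested for cytotoxicity against GeneBLAzer RXR-alpha HEK 293T cells grown in 2% charcoal-stripped FBS. Exposure lasted 16 hr at 37 C, 5% CO2; viability read by CellTiter-Glo luminescence.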
# [8] = qHTS assay to identify small molecule antagonists of the retinoid acid receptor (RAR) signaling pathway - cell viability counter screen (AID 1159551); further: nearly all actives have a fitted effect of over 35% in size; further: potency means the concentration at half of the fitted maximal effect
# Procedure, shortened: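 Seed C3RL4 cells; next day add compound, then retinol to 1 uM final; incubate 6 h at 37 C; add CellTiter-Glo; read luminescence after 30 min at RT.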
# [9] = qHTS assay to identify small molecule antagonists of the estrogen related receptor (ERR) signaling pathway from Tox21 library - cell viability counter screen (AID 1224834); further: nearly all actives have a fitted effect of over 30% in size; further: potency means the concentration at half of the fitted maximal effect
# Procedure, shortened: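 CellTiter-Fluor fluorescence measured; ERR cells; 17.5 h compound incubation at 37 C; 30 min reagent step.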
# [10] = qHTS assay to identify small molecule agonists of the endoplasmic reticulum stress response signaling pathway - cell viability counter screen (AID 1159517; calls by dose curve; further: nearly all actives have a fitted effect of over 50% in size; further: potency means the concentration at half of the fitted maximal effect)
# Procedure, shortened: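 Luminescence readout: CellTiter-Glo, 30 min RT, same wells as the ESRE-bla reporter read. HeLa ESRE-bla, 1,500 cells/well, o/n 37 C; cpd 5 hr 37 C/5% CO2.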
# [11] = molecular target: Nuclear receptor ROR-gamma (Homo sapiens) (UniProt P51449); test: qHTS assay to identify small molecule antagonists of the retinoid-related orphan receptor gamma (ROR-gamma) signaling pathway (AID 1159521; further: nearly all actives have a fitted effect of over 50% in size; further: potency means the concentration at half of the fitted maximal effect)
# Procedure, shortened: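 Readout: ONE-Glo luciferase luminescence, 30 min at room temperature. System: Tet-on RORγ CHO, RORE-LUC. Sequence: compound 2 h, doxycycline 1 uM final, 16 h at 37 C.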
# [12] = qHTS assay to identify small molecule antagonists of the retinoic acid receptor (RAR) signaling pathway (AID 1159552; further: nearly all actives have a fitted effect of over 50% in size; further: potency means the concentration at half of the fitted maximal effect)
# Procedure, shortened: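 Overnight-plated C3RL4 reporter cells get compound, then retinol to 1 uM final; plates sit 6 hr at 37 C, 5% CO2. A luciferase reagent is added and light output recorded after 30 min at room temperature.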
# [13] = qHTS assay to identify small molecule agonists of the retinoic acid receptor (RAR) signaling pathway (AID 1159553); further: potency means the concentration at half of the fitted maximal effect
# Procedure, shortened: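 Activation of retinol signaling was monitored via a RARE luciferase reporter in C3RL4 cells. After 6 hr compound treatment at 37 C, detection reagent was added for 30 min at room temperature before luminescence reading.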
# [14] = qHTS assay to identify small molecule antagonists of the estrogen related receptor (ERR) signaling pathway - cell viability counter screen (AID 1224818);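 further: series mostly up to about 46 µM; viability measured after 17.5 h of compound exposure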
# Procedure, shortened: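 In the same ERR cell assay, compound-treated wells (17.5 h, 37 C) were multiplexed with a fluorogenic viability reagent, CellTiter-Fluor, read after 30 min to flag cytotoxic substances.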
# [15] = qHTS assay to identify small molecule antagonists of the estrogen related receptor (ERR) signaling pathway (AID 1224819)
# Procedure, shortened: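 qHTS in ERR cells, 2,000/well, 1536 format. Cpd (DMSO) added after 6 h settle, 18 h 37 C. One-Glo luminescence, 30 min RT.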
# [16] = qHTS assay to identify small molecule agonists of the estrogen related receptor (ERR) signaling pathway (AID 1224820)
# Procedure, shortened: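 Quantitative HTS of the LOPAC library used NTP ERR reporter cells treated 18 h at 37 C. Signal is luminescence after One-Glo addition and a 30 min room-temperature incubation.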
# [17] = system: estrogen-related receptor alpha (ERRalpha) with PGC-1alpha coactivator, human; test: qHTS assay to identify small molecule antagonists of the estrogen related receptor signaling pathway with the pleiotropic PPARgamma coactivator (PGC) (AID 1224821; calls by dose curve)
# Procedure, shortened: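 Quantitative HTS for antagonism: PGC/ERR cells received compounds after 6 h attachment and were incubated 18 h at 37 C, with luminescence (One-Glo) as the endpoint.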
# [18] = qHTS assay to identify small molecule antagonists of the estrogen related receptor signaling pathway with the pleiotropic PPARgamma coactivator (PGC) cell viability counter screen (AID 1224822; further: potency means the concentration at half of the fitted maximal effect)
# Procedure, shortened: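 Compounds in DMSO, with positive and negative controls, were applied to PGC/ERR cells (2,000/well) and left 17.5 h at 37 C before CellTiter-Fluor detection.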
# [19] = qHTS assay to identify small molecule agonists of the estrogen related receptor signaling pathway with the pleiotropic PPARgamma coactivator (PGC) (AID 1224823)
# Procedure, shortened: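 Cell-based luciferase assay in the NTP-supplied PGC/ERR line, 2,000 cells/well; 18 h compound exposure at 37 C, luminescence after One-Glo.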
smiles,measurement,setting,value
CC(C)CC(C)N (stereo not drawn),Potency,[1],inactive
same,Potency,[2],inactive
same,Potency,[3],inactive
same,Potency,[4],inactive
same,Potency,[5],inactive
same,outcome,[6],inactive
same,Potency,[7],inactive
same,Potency,[8],inactive
same,Potency,[9],inactive
CC(C)CCCCCCCOP(=O)(Oc1ccccc1)Oc1ccccc1,Potency,[1],inactive
same,Potency,[2],inactive
same,Potency,[10],inactive
same,Potency,[3],inactive
same,Potency,[8],inactive
same,Potency,[9],inactive
CC(C)(C)c1ccc(CSc2cnn(C(C)(C)C)c(=O)c2Cl)cc1,Potency,[2],inactive
same,Potency,[10],inactive
same,Potency,[11],0.154 µM (active)
same,Potency,[4],inactive
same,Potency,[5],inactive
same,Potency,[8],inactive
same,Potency,[12],inactive
same,Potency,[13],inactive
C[C@]12Cc3nonc3C[C@@H]1CC[C@@H]1[C@@H]2CC[C@@]2(C)[C@H]1CC[C@]2(C)O,Potency,[1],inactive
same,Potency,[2],inactive
same,Potency,[11],7.5 µM (active)
same,Potency,[7],21.3 µM (active)
same,Potency,[8],inactive
same,Potency,[13],inactive
same,Potency,[9],29.8 µM (active)
Clc1ccc(C(Cl)(Cl)Cl)c(Cl)c1,Potency,[1],inactive
same,Potency,[2],inactive
same,Potency,[3],inactive
same,Potency,[11],inactive
same,Potency,[4],inactive
same,Potency,[5],inactive
same,outcome,[6],inactive
same,Potency,[8],inactive
same,Potency,[12],inactive
same,Potency,[13],inactive
Nc1ccccc1C(=O)Oc1ccc2ccccc2c1,Potency,[1],inactive
same,Potency,[2],inactive
same,Potency,[10],43.6 µM (active)
same,Potency,[11],inactive
same,Potency,[8],inactive
same,Potency,[12],inactive
same,Potency,[13],0.193 µM (active)
same,Potency,[9],inactive
COc1cccc(C(=O)CCN[C@@H](C)[C@H](O)c2ccccc2)c1,Potency,[1],inactive
same,Potency,[2],inactive
same,Potency,[3],inactive
same,Potency,[4],inactive
same,Potency,[12],26.6 µM (active)
same,Potency,[13],inactive
same,Potency,[9],inactive
ClC1=C(Cl)[C@]2(Cl)[C@H]3[C@H]([C@H]4C=C[C@H]3C4)[C@@]1(Cl)C2(Cl)Cl,Potency,[1],inactive
same,Potency,[2],inactive
same,Potency,[4],inactive
same,Potency,[5],inactive
same,Potency,[7],inactive
same,Potency,[8],inactive
Cc1cc(C(F)(C(F)(F)F)C(F)(F)F)ccc1NC(=O)c1cccc(I)c1C(=O)NC(C)(C)CS(C)(=O)=O,Potency,[1],inactive
same,Potency,[2],inactive
same,Potency,[10],inactive
same,Potency,[3],inactive
same,Potency,[4],inactive
same,outcome,[6],inactive
same,Potency,[8],inactive
same,Potency,[12],inactive
same,Potency,[13],inactive
same,Potency,[9],inactive
CC(Cc1ccc(C(C)(C)C)cc1)CN1C[C@@H](C)O[C@@H](C)C1 (stereo partly drawn),Potency,[1],inactive
same,Potency,[10],inactive
same,Potency,[3],inactive
same,Potency,[11],inactive
same,Potency,[4],inactive
same,Potency,[5],inactive
same,outcome,[6],inactive
same,Potency,[8],inactive
same,Potency,[9],inactive
CS(=O)(=O)c1ccc(C(=O)C2C(=O)CCCC2=O)c([N+](=O)[O-])c1,Potency,[2],inactive
same,Potency,[3],inactive
same,Potency,[4],inactive
same,Potency,[7],inactive
same,Potency,[8],inactive
same,outcome,[14],inactive
same,Potency,[15],inactive
same,outcome,[16],inactive
same,Potency,[17],inactive
same,Potency,[18],inactive
same,outcome,[19],inactive
same,Potency,[9],inactive
CC(=O)[O-].[Tl+],Potency,[1],inactive
same,Potency,[2],inactive
same,Potency,[10],inactive
same,Potency,[3],inactive
same,Potency,[4],inactive
same,Potency,[5],inactive
same,Potency,[8],inactive
same,Potency,[9],61.5 µM (active)
ClC1=C(Cl)C2(Cl)C3C(Cl)C=CC3C1(Cl)C2(Cl)Cl (stereo not drawn),Potency,[1],inactive
same,Potency,[10],55.2 µM (active)
same,Potency,[3],68.9 µM (active)
same,Potency,[11],61.4 µM (active) and inactive
same,Potency,[4],43.8 µM (active)
same,Potency,[7],34.7 µM (active)
same,Potency,[8],inactive
same,Potency,[12],inactive
same,Potency,[13],inactive
same,Potency,[9],68.6 µM (active)
CC(=O)[O-].CC(=O)[O-].O.O.[Cd+2],Potency,[1],15.3 µM (active)
same,Potency,[2],0.216 µM (active)
same,Potency,[3],inactive
same,Potency,[7],13.6 µM (active)
same,Potency,[8],inactive
same,Potency,[9],26.9 µM (active)
O=c1[nH]c2ccccc2n1CCCN1CCC(n2c(=O)[nH]c3cc(Cl)ccc32)CC1,Potency,[1],inactive
same,Potency,[2],inactive
same,Potency,[10],inactive
same,Potency,[3],inactive
same,Potency,[4],inactive
same,Potency,[7],16.9 µM (active)
same,Potency,[8],inactive
same,Potency,[12],inactive
same,Potency,[13],inactive
same,Potency,[18],23.7 µM (active)
same,Potency,[9],29.8 µM (active)
CC(C)N1C(=O)N(c2ccccc2)CSC1=NC(C)(C)C,Potency,[2],inactive
same,Potency,[10],inactive
same,Potency,[11],43.3 µM (active)
CCCCCCCCCCCCCCCC[n+]1ccccc1,Potency,[1],24.2 µM (active) [middle of 4 runs]
same,Potency,[10],34.7 µM (active) and 34.2 µM (active) and 12 µM (active)
same,Potency,[3],54.5 µM (active) [middle of 4 runs]
same,Potency,[11],4.27 µM (active) [middle of 4 runs]
same,Potency,[4],32.3 µM (active) and 54.9 µM (active) and 43 µM (active)
same,Potency,[7],17.1 µM (active) [middle of 4 runs]
same,Potency,[8],63.9 µM (active) and 54.5 µM (active) and 53.7 µM (active)
same,Potency,[9],32 µM (active) [middle of 4 runs]
C[C@]12CC[C@H]3[C@@H](CCC4=CC(=O)CC[C@@]43C)[C@@H]1CC[C@@H]2O,Potency,[1],inactive
same,Potency,[2],inactive
same,Potency,[10],inactive
same,Potency,[3],inactive
same,Potency,[4],inactive
same,Potency,[7],inactive
same,Potency,[12],48.2 µM (active)
same,Potency,[13],inactive
same,Potency,[9],inactive
S=C(SSC(=S)N1CCCCC1)N1CCCCC1,Potency,[2],inactive
same,Potency,[10],inactive
same,Potency,[3],0.188 µM (active)
same,Potency,[7],0.12 µM (active)
same,Potency,[8],inactive
same,Potency,[9],0.531 µM (active)
CCOCCOC(C)=O,Potency,[2],inactive
same,Potency,[3],inactive
same,Potency,[4],inactive
same,Potency,[5],inactive
same,Potency,[7],inactive
same,Potency,[8],inactive
same,Potency,[13],inactive
same,outcome,[14],inactive
same,Potency,[15],inactive
same,outcome,[16],inactive
same,Potency,[17],inactive
same,Potency,[18],inactive
same,outcome,[19],inactive
same,Potency,[9],inactive
O=C(O)COc1nc(Cl)c(Cl)cc1Cl,Potency,[2],inactive
same,Potency,[10],inactive
same,Potency,[3],inactive
same,Potency,[4],inactive
same,Potency,[5],inactive
same,Potency,[8],inactive
same,Potency,[12],inactive
same,Potency,[13],inactive
same,outcome,[14],inactive
same,Potency,[18],inactive
same,Potency,[9],inactive
